An excerpt weighted towards active compounds, which were near 2.2% of everything screened.
EWS-Fli inh = EWS/Fli-driven NR0B1 reporter inhibitors, primary screen, A673 cells, NR0B1 luciferase, luminescence, MLPCN library; 0.67% of 350,000 active; viability-normalised; AID 651661, 2012; inhibition, % at 12.6 µM;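 active means mean inhibition of at least 50% after viability correction, with every replicate also passing that limit; inconclusive means mean reaches 50% but only one of two replicates passes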;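 further: firefly luciferase signal divided by Alamar Blue viability fluorescence both relative to DMSO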
TRPM1 prom inh = inhibitors of MITF-dependent TRPM1 promoter reporter, primary screen, cell-based, SK-MEL-5, single point, luciferase. SK-MEL-5 TRPM1 promoter luciferase, 24 h. inhibition, % at 12.5 µM. 0.83% of 330,000 active. AID 488899, 2010;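 active means mean inhibition across replicates of 60% or more, whatever share of single replicates reaches that level; inconclusive means some that reach 60%, reason not given; inactive means mean inhibition across replicates below 60%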
LGR2 antag = inhibitors of bursicon-induced LGR2 CRE-luciferase signal, primary screen, cell-based, HEK293, CRE-luciferase reporter, bursicon stimulation; Drosophila bursicon receptor LGR2 (rickets); bursicon-stimulated, 4 h; inhibition, % at 9.99 µM; 0.35% of 380,000 active; AID 720647, 2013;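 active means drop in luminescence signal, shown as inhibition above about 50% in the replicate tests, limit read from the data, passing the limit was not always enough; inconclusive means probably only some replicates passing the limit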;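 further: agonist challenge used bursicon conditioned medium at about half maximal strength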
EBV LMP1 NFkB = EBV LMP1-driven NF-kappaB luciferase reporter inhibitors, primary screen, cell-based, luminescence, single point; LMP1-induced NF-kappaB luciferase reporter cells; inhibition, % at 12.5 µM; 0.69% of 350,000 active; AID 504558, 2011; in the data active means inhibition above about 41%; inconclusive means no clear call, values can overlap the other calls;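 further: 0% = neutral control wells and 100% = reference inhibitor control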
Shn3 inh set2 = reduction of Shn3 3'UTR firefly luciferase signal, primary screen, Schnurri-3 inhibitor project, cell-based, Clone20 osteoblasts, set 2 | 0.52% of 360,000 active | inhibition, % at 12.5 µM | Clone20 osteoblast Shn3 3'UTR firefly luciferase, 24 h;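 active means mean inhibition of at least 75% with every replicate also reaching 75%; inconclusive means mean inhibition at least 75% but some replicate below; inactive means mean inhibition below 75%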;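 further: 0% = median of neutral control wells and 100% = pilot-screen positive control compound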
PAX8 inh HTS = inhibitors of PAX8-driven TPO luciferase reporter, primary screen, RMG-I cells, single concentration | SteadyGlo, 24 h | inhibition, % at 12.6 µM | 1.2% of 360,000 active;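 active means mean replicate inhibition at least 60% with every replicate also reaching 60%; inconclusive means only one of the two criteria is met; inactive means mean below 60% and not all replicates reaching 60%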;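 further: luciferase light reporting Pax8 driven TPO promoter activity; plate controls were median of neutral control wells for no effect and mitoxantrone controls for full effect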
* marks the source's active call; other numbers are inactive results; ? = inconclusive; nt = no result shown.

SMILES | EWS-Fli inh | TRPM1 prom inh | LGR2 antag | EBV LMP1 NFkB | Shn3 inh set2 | PAX8 inh HTS
COc1ccc(N2Cc3cccc(C(=O)NC(C)CCc4ccco4)c3C2=O)cc1 (configuration not stated) | 4 | -9 | -20 | 47* | 1 | 6
c1ccc(C[n+]2cccc3c4ccccc4ccc32)cc1 | nt | 62* | nt | 38 | 20 | nt
COc1ccc(-n2ncc3c(N4CCC(C)CC4)ncnc32)cc1 | 48 | nt | ? | 35 | 5 | -20
C[C@@H]1CN([C@@H](C)CO)C(=O)c2cc(NC(=O)C3CC3)ccc2O[C@H]1CN(C)Cc1ccc(C(=O)O)cc1 | nt | nt | 11 | nt | nt | -27
CC1(C)C=Cc2c(ccc3c2OC[C@H](c2ccc(O)cc2O)C3)O1 | -71 | -46 | -38 | -18 | -15 | -135
COc1cc(/C=C/C(=O)c2ccc(NS(=O)(=O)c3ccc(C)cc3)cc2)cc(OC)c1O | nt | 67* | 47 | 3 | 12 | 81*
O=C(NCc1ccccc1)C1(C(F)(F)F)CC(CCCO)CCCO1 (configuration not stated) | -4 | 0 | -8 | 4 | -18 | -11
O=C(Cc1cccs1)N/N=C/C=C\c1ccccc1[N+](=O)[O-] | -108 | -47 | -45 | -22 | -4 | -50
C[C@@H]1CN([C@H](C)CO)C(=O)Cc2cc(NC(=O)Nc3ccc4c(c3)OCO4)ccc2O[C@@H]1CN(C)S(=O)(=O)c1ccccc1 | -5 | nt | -2 | nt | nt | nt
CCOC(=O)c1c(C)oc2c(F)c(F)c(F)c(F)c2c1=O | nt | 100* | nt | 8 | -16 | nt
C[C@@H]1CN([C@@H](C)CO)C(=O)c2cccc(NC(=O)Nc3ccc(F)cc3)c2O[C@H]1CN(C)S(=O)(=O)c1ccc(Cl)cc1 | -3 | nt | -3 | nt | nt | -13
CO[C@H]1CN(C)C(=O)c2cc(NC(=O)C3CCCC3)ccc2OC[C@@H](C)N(C(C)=O)C[C@@H]1C | -5 | nt | 12 | nt | nt | -15
COc1ccccc1-n1nnnc1SCC(=O)NCC1CCCO1 (configuration not stated) | 4 | -9 | 2 | -9 | 2 | -10
CCCS(=O)(=O)N1CCCC(C(=O)NC2CCCC(C)C2C)C1 (configuration not stated) | nt | 5 | nt | 60* | 9 | nt
COCC(=O)OC1CCn2c1nc1c2C(=O)C(C)=C(NC(C)=O)C1=O (configuration not stated) | 14 | 86* | 86* | 87* | 89* | 115*
CCC(C)(C)NC(=O)c1ccc(Sc2nncn2C)c([N+](=O)[O-])c1 | 7 | 8 | -13 | -2 | 9 | -7
CC(C)CN(C(=O)COC(=O)c1cccs1)c1c(N)n(Cc2ccccc2)c(=O)[nH]c1=O | 3 | nt | -8 | 1 | 2 | -13
COc1ccc2c3c([nH]c2c1)[C@@H](CO)N(Cc1cc(F)ccc1F)CC31CCN(C(C)=O)CC1 | -5 | nt | -30 | nt | nt | nt
O=C(C[C@H]1CC[C@H]2[C@@H](COC[C@@H](O)CN2S(=O)(=O)c2cccc(F)c2)O1)Nc1ccc(-c2ccccc2)cc1 | -50 | nt | 8 | nt | nt | -23
COc1cccc(-c2ccc(CC[C@H]3O[C@H]4CC[C@H](CO)O[C@H]4C[C@@H]3NC(=O)CN(C)C)cc2)c1 | -14 | nt | nt | nt | nt | 5
CCC(C)(C)C1CCC(=NNC(=S)Nc2ccccc2)CC1 (configuration not stated) | -3 | -3 | -11 | -5 | 8 | -18
CCOC(=O)N1C/C(=C\c2ccccc2)C(=O)/C(=C/c2ccccc2)C1 | 46 | 104* | 29 | -49 | 80 | 10
Cc1cc(SCC(=O)N/N=C/c2ccc(O)cc2O)nc2ccccc12 | 5 | 36 | 24 | 31 | 92* | 23
Clc1ccc(CNc2ncccn2)cc1 | 2 | -13 | 9 | 0 | 18 | -1
Cc1cc(C)c2c(=O)n3c(nc2c1)C(Cc1ccc(O)cc1)NC(=O)c1cc2ccccc2cc1-3 (configuration not stated) | 27 | nt | 12 | 1 | 54 | 72*
SMILES | EWS-Fli inh | TRPM1 prom inh | LGR2 antag | EBV LMP1 NFkB | Shn3 inh set2 | PAX8 inh HTS
C[C@@H]1CN([C@@H](C)CO)C(=O)c2cc(NC(=O)Nc3ccc(F)cc3)ccc2O[C@@H](C)CCCCO[C@H]1CN(C)Cc1ccc(C(F)(F)F)cc1 | 15 | nt | 9 | nt | nt | 84*
C[C@H]1CCCCO[C@H](CN(C)Cc2ccc(Cl)c(Cl)c2)[C@@H](C)CN([C@@H](C)CO)C(=O)c2cc(NC(=O)c3ccccc3)ccc2O1 | 13 | nt | -20 | nt | nt | 67*
O=C1C(N2CCOCC2)=C(n2nnc3ccccc32)C(=O)c2ccccc21 | nt | 98* | nt | 65* | 24 | 83*
CCCNC(=O)N1[C@H](CO)[C@@H](c2ccccc2)C12CN(C(=O)CC1CC1)C2 | -1 | nt | 8 | nt | nt | nt
CC[N+]1(C)CCC(O)(c2ccc(OC)cc2)C(C(=O)c2ccc(OC)cc2)C1 (configuration not stated) | -3 | -3 | -4 | -3 | 22 | 76*
O=S(=O)(c1ccc(S(=O)(=O)N2CCCC2)cc1)N1CCCCCC1 | -6 | 10 | 8 | -9 | -3 | nt
O=C(N/N=C/c1ccc([N+](=O)[O-])o1)c1ccc2c(c1)OCO2 | nt | 98* | 11 | 0 | 24 | 51
Cc1ccc(S(=O)(=O)N2C[C@H](O)COC[C@H]3O[C@@H](CC(=O)N[C@H]4CCN(Cc5ccccc5)C4)CC[C@@H]32)cc1 | 2 | nt | 4 | nt | nt | 7
C[C@@H]1CN([C@@H](C)CO)C(=O)c2cc(NC(=O)CCCN(C)C)ccc2O[C@@H]1CN(C)Cc1ccc(C(F)(F)F)cc1 | -1 | nt | -8 | nt | nt | -12
CC(=O)NC1C(OCc2cccc(Br)c2)OC(COC(C)=O)C(OC(C)=O)C1OC(C)=O (configuration not stated) | 8 | 4 | 28 | 9 | -12 | -2
C[C@@H]1CCCCO[C@H](CN(C)Cc2ccc(C(F)(F)F)cc2)[C@H](C)CN([C@H](C)CO)C(=O)c2cc(NC(=O)Nc3ccccc3)ccc2O1 | 23 | nt | 5 | nt | nt | 64*
O=C(COC(=O)/C=C/C(=O)OCC(=O)NC12CC3CC(CC(C3)C1)C2)NC12CC3CC(CC(C3)C1)C2 | nt | 76* | -5 | 20 | 61 | 6
C[C@@H]1CN([C@@H](C)CO)C(=O)c2cc(N(C)C)ccc2O[C@@H](C)CCCCO[C@@H]1CN(C)C(=O)Nc1ccc2c(c1)OCO2 | -9 | nt | -7 | nt | nt | 7
Cc1ccc(S(=O)(=O)Nc2ccc3c(c2)C(=O)N([C@@H](C)CO)C[C@@H](C)[C@H](CN(C)C(=O)NC2CCCCC2)OCCCC[C@H](C)O3)cc1 | -1 | nt | -10 | nt | nt | -6
CNS(=O)(=O)c1cccc(C(=O)OCC(=O)N2CCN(C(=O)c3ccco3)CC2)c1 | 0 | 6 | -6 | -2 | 6 | 35
COc1ccccc1C(=O)NC(=O)CSc1nnc(N)s1 | 0 | -7 | -10 | 42* | -27 | 4
COc1ccc(-c2n(Cc3ccccc3)c3ccccc3[n+]2Cc2ccccc2)cc1 | 44 | 80* | 27 | 1 | 51 | 89*

Assay outcomes deposited in PubChem by Broad Institute.
